Reference: PubChem BioAssay (EPA / NIEHS)
“And” between values parts separate entries of the source, which are not always exact repeats. Equal values may be shown once. Inconclusive results are not listed. A structure can be active in one record and inactive in another. The source made the active and inactive calls. How the source made its calls: active means hit-call score of the fitted dose curve at least 0.9, where 1 is the maximum; inconclusive means response in the unintended direction; inactive means score below 0.9.

target: human Retinoic Acid Receptor gamma (RARg), RARG (gene 5916) (UniProt P13631); assay: ATG_RARg_TRANS: Attagene TRANS-FACTORIAL HepG2 Assay for human Retinoic Acid Receptor gamma (RARg) (AID 2283009);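 on AC50: AC50 is for reporter induction above DMSO meaning RARg activation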
Method: ATG_TRANS is a cell-based, multiplexed-readout assay that uses HepG2, a human liver cell line, with measurements taken at 24 hours after chemical dosing in a 24-well plate.ATG_RARg_TRANS is one of 30 assay component(s) measured or calculated from the ATG_TRANS assay. It is designed to make measurements of mRNA induction, a form of inducible reporter, as detected with fluorescence intensity signals by Reverse transcription polymerase chain reaction (RT-PCR) and Capillary electrophoresis technology.Data from the assay component ATG_RARg_TRANS was analyzed into 1 assay endpoint. This assay endpoint, ATG_RARg_TRANS, was analyzed in the positive analysis fitting direction relative to DMSO as the negative control and baseline of activity. Using a type of inducible reporter, measures of mRNA for gain-of-signal activity can be used to understand the reporter gene at the transcription factor-level as they relate to the gene RARG. Furthermore, this assay endpoint can be referred to as a primary readout, because this assay has produced multiple assay endpoints where this one serves a reporter gene function. To generalize the intended target to other relatable targets, this assay endpoint is annotated to the nuclear receptor intended target family, where the subfamily is non-steroidal.
Human liver HepG2 cells are transiently transfected with multiple reporter transcription units (MRTUs) in 6-well plates using FuGene 6 reagent (Roche; 3 ml FuGene/1 mg DNA). The MRTU constructs are regulated by a cis-regulating element (promoter). […] A major difference between the CIS and TRANS system is that in CIS activities of endogenous TFs are measured, whereas the TRANS assay evaluates changes in activities of exogenous, chimeric NR-Gal4 proteins. […] At the end of 24 hour incubation, total RNA was isolated using TriZol reagent (Invitrogen). The isolated RNA is then reverse-transcribed using oligo(dT) primer and Mo-MLV reverse transcriptase (Invitrogen) with DNAse I (Ambion) treatment for 30 min. The one-tenth of the produced cDNA was amplified by PCR using Taq DNA polymerase (Invitrogen) and two reporter sequence-specific primers. The PCR products were fluorescently labeled by primer extension with 6-arboxyfluorescein (6-FAM) 5'-labeled reporter sequence-specific primer (2 min at 95 C, 20 s at 68 C and 10 min at 72 C) and these products were digested with 5U of HpaI (New England Biolabs) for 2h at 37 C. […] The raw capillary electrophoresis data was processed using Attagraph software (Attagene).

Chain of human Retinoic Acid Receptor gamma (RARg), RARG (gene 5916) (P13631 whole entry, looked up): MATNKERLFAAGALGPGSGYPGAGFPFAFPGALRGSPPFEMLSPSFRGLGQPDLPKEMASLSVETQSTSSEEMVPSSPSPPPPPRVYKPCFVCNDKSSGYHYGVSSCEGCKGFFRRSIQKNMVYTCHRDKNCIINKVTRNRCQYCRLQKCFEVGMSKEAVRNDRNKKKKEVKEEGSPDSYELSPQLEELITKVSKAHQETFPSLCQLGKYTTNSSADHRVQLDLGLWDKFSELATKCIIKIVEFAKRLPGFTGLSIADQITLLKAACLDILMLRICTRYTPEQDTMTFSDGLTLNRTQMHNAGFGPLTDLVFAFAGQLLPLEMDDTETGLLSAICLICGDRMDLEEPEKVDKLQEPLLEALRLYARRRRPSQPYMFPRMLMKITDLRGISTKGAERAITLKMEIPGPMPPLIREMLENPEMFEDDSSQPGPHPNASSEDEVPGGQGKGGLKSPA

Compound | outcome | AC50
CCOC1Oc2ccc(OS(C)(=O)=O)cc2C1(C)C (stereo not given) | inactive | –
Cc1[nH]c(=O)n(C(C)(C)C)c(=O)c1Cl | inactive | –
CC(C)(C)C(O)/C(=C\c1ccc(Cl)cc1Cl)n1cncn1 (stereo not given) | inactive | –
CC1(c2ccc(Oc3ccccc3)cc2)OC(=O)N(Nc2ccccc2)C1=O (stereo not given) | inactive | –
Clc1ccccc1-c1nnc(-c2ccccc2Cl)nn1 | inactive | –
Cc1cc(C)nc(NC(=O)NS(=O)(=O)c2ccccc2C(=O)OC2COC2)n1 | inactive | –
CCC(C)(NC(=O)c1cc(Cl)c(C)c(Cl)c1)C(=O)CCl (stereo not given) | inactive | –
COc1nn(CSP(=S)(OC)OC)c(=O)s1 | inactive | –
CC(C)(C)C(O)C(Oc1ccc(Cl)cc1)n1cncn1 (stereo not given) | inactive | –
CCN(CC)C(=O)SCc1ccc(Cl)cc1 | inactive | –
OCCOc1ccccc1 | inactive | –
O=[N+]([O-])c1c(Cl)c(Cl)c(Cl)c(Cl)c1Cl | inactive | –
ClC1C(Cl)C(Cl)C(Cl)C(Cl)C1Cl (stereo not given) | inactive | 6.81 µM (active) and 8.7 µM (active)
CCC(C)(C)C(=O)OC1=C(c2ccc(Cl)cc2Cl)C(=O)OC12CCCCC2 | inactive | –
CC[C@H](C)[C@H]1O[C@]2(C=C[C@@H]1C)C[C@@H]1C[C@@H](C/C=C(\C)[C@@H](O[C@H]3C[C@H](OC)[C@@H](O[C@H]4C[C@H](OC)[C@@H](O)[C@H](C)O4)[C@H](C)O3)[C@@H](C)/C=C/C=C3\CO[C@@H]4[C@H](O)C(C)=C[C@@H](C(=O)O1)[C@]34O)O2 (tested in a mixture with another compound) | inactive | –
COP(=S)(OC)Oc1ccc(SC)c(C)c1 | inactive | –
C[C@H]1[C@H](c2ccc(Cl)cc2)SC(=O)N1C(=O)NC1CCCCC1 | inactive | –
COP(=S)(OC)Oc1ccc([N+](=O)[O-])cc1 | inactive | –
CCS(=O)(=O)c1cccnc1S(=O)(=O)NC(=O)Nc1nc(OC)cc(OC)n1 | inactive | –
C#CCN1C(=O)COc2cc(F)c(N3C(=O)C4=C(CCCC4)C3=O)cc21 | inactive | –
CCC(C)Nc1c([N+](=O)[O-])cc(C(C)(C)C)cc1[N+](=O)[O-] (stereo not given) | inactive | –
O=[N+]([O-])/N=C1\NCCN1Cc1ccc(Cl)nc1 | inactive | –
COC(=O)c1ccccc1CS(=O)(=O)NC(=O)Nc1nc(OC)cc(OC)n1 | inactive | –
CCCN(CCOc1c(Cl)cc(Cl)cc1Cl)C(=O)n1ccnc1 | inactive | –
COc1cc(OC)nc(NC(=O)NS(=O)(=O)c2cc(NC=O)ccc2C(=O)N(C)C)n1 | inactive | –
Oc1ccc(Cl)cc1Cc1ccccc1 | inactive | –
N#Cc1c(Cl)c(Cl)c(Cl)c(C#N)c1Cl | inactive | –
CCc1ccc(C(=O)NN(C(=O)c2cc(C)cc(C)c2)C(C)(C)C)cc1 | inactive | –
COC(=O)c1ccccc1S(=O)(=O)NC(=O)Nc1nc(C)nc(OC)n1 | inactive | –
